Screen size: about 65,000 compounds; about 2,100 (3.2%) showed an effect of 50% or more. The median lay at about -52%. The full list was thinned out, with strong results kept by preference.

This is an account of results in ChEMBL document CHEMBL4513216, “Probing the Open Global Health Chemical Diversity Library for Multistage-Active Starting Points for Next-Generation Antimalarials” (ACS Infect Dis, 2020).

For this assay, the system named is Plasmodium falciparum. Briefly: Screen against P. falciparum Asexual Blood Stage (ABS), at 5uM. The assay is classed as functional, Dd2. The settings on record: tested at 5 uM.
For `CS(=O)(=O)NC[C@H]1Cn2c(-c3ccccc3)cnc2CO1`, the INHIBITION is given as -21%.
For `CC(C)(CN1CCC(Cc2ccc(C(=O)O)cc2)C1)N1CCOCC1` (stereo not drawn) the value was -29.2%.
For the compound `CCc1nc(C2CCCN2CCCSC)no1` (stereo not drawn), the INHIBITION was 42.3%.
The figure for `CCN1CCN(S(=O)(=O)c2cc(C)c(Cl)cc2C)CC1` is 19.7%; for `Cc1cc(NC(=O)CN(c2ccccc2)C(C)C)on1` it is -5.31%; for `CC(=O)N1CCC2(CCN(Cc3cccc(F)c3)CC2)CC1` it is -58.8%.
For `Cc1nnc(SCC(=O)NCc2ccc3c(c2)CCC(=O)N3)s1` the value was -34.4%; for `CCCn1ccnc1CN1CCCC(O)(CN(C)C)CC1` (stereo not drawn), -44.8%; for `CC(C)Nc1nc(N2CCCC2)nc2c1CN(S(C)(=O)=O)CC2`, 50.6%.
The figure for `CC(=O)c1cccc(NCC(=O)NC(N)=O)c1` is -105%; for `CCS(=O)(=O)N1CCCC2(COCCN(c3ccccn3)C2)C1` (stereo not drawn) it is -1.4%.
On to `Cn1cccc1C(=O)N1CCO[C@H]2[C@H](OCc3cccnc3)CC[C@@H]21`, for which the INHIBITION is on record as -57.2%.
For `c1cnc(N2CCC3(COCc4cnc(-c5cccnc5)nc43)C2)nc1` (stereo not drawn) the value was -78.5%; for `CN(C)CC1(O)CCCN(C(=O)Cc2ccc(Cl)c(Cl)c2)C1` (stereo not drawn), 58.9%; for `CN(CC1CCCCC1)C(=O)c1ccc(-n2ncc(C#N)c2N)cc1`, -48.5%.
For `c1cnnc(N2CCCC2CNCc2nc(-c3ccco3)no2)c1` (stereo not drawn) the value was 50.5%.
`COc1cccc(Cl)c1-c1cc(CN)ccc1F`: the INHIBITION amounted to 65.3%.
The figure for `O=C(NCC(=O)N1CCCC1)c1nn(-c2ccccc2F)cc1O` is -120%; for `COCc1ccccc1CNCc1c(C(C)C)nn(C)c1N(C)C` it is 59.4%; for `COc1cccc(Cn2c(C3CCNCC3)cc3cccnc32)c1` it is 66.1%.
Consider `Cc1cc(C[C@@H]2CCC[C@H]2NCc2c[nH]nc2-c2ccccc2)on1`, for which the INHIBITION worked out at 57.4%.
Regarding `Cc1noc(C)c1-c1cccc(C2CCN(S(=O)(=O)N(C)C)CC2)n1`, the INHIBITION was -81.4%.
As for `COc1cc(CN(C)Cc2cccnc2)c(SC)cc1OC`, the INHIBITION is reported as -61.6%.
The figure for `OC1CCN(c2ccnc(NCCN3CCc4ccccc4C3)n2)C1` (stereo not drawn) is -46.6%.
For `Nc1cc(N2CCC(c3cc(Cc4ccccc4)n[nH]3)CC2)ccn1`, the INHIBITION is given as 11.1%.
With `CN(C(=O)COc1ccc(F)cc1)[C@@H]1CC[C@@H](n2ccnc2)[C@@H]1O`, the INHIBITION came to -72.8%.
For the compound `COc1cccc(CCC2CCCN(Cc3ncc[nH]3)C2)c1` (stereo not drawn), the INHIBITION worked out at 22%.
Take `CC(O)(CN1CCC2(CC1)OCCO2)c1cccc(C(F)(F)F)c1` (stereo not drawn): the INHIBITION is reported as -7.98%.
With `CC(OCC1CC1)C(=O)Nc1cccc(C(=O)Nc2ccncc2)c1` (stereo not drawn), the INHIBITION is -140%.
Take `CCN1CCOC(CNCc2ccccc2OCC(=O)N(C)C)C1` (stereo not drawn): the INHIBITION is listed as -19.5%.
The figure for `Cc1cnn(CCC(=O)N2CCC3(CCC(=O)N(CC4CC4)C3)CC2)c1` is -49%; for `Cc1n[nH]cc1CNC1CCN(c2ccccc2)CC1` it is -20.1%; for `Cc1ccccc1CN1CCC(NCC2CNc3ccnn3C2)CC1` (stereo not drawn) it is 67.1%.
For `Cc1cc(-c2cnc(N3CCCC(C)C3)nc2C(C)C)on1` (stereo not drawn) the value was -127%.
For `COCC(=O)N1CCC2(CC1)CC(COC)N(Cc1ccccn1)C2` (stereo not drawn) the value was -56%; for `O=C(c1ncccn1)N1C[C@H]2CCC[C@@]2(COc2ccccn2)C1`, 14.9%.
`CCS(=O)(=O)CC(=O)NC(c1ccccc1)C1CCCC1` (stereo not drawn): the INHIBITION is -30%.
For the compound `NC(=O)CN1CCC(NC(=O)COc2ccc(Cl)c(Cl)c2)CC1`, the INHIBITION is reported as -138%.
For `Nc1cc(-c2c[nH]nc2C2CCN(C(=O)C3CCCC3)C2)ccn1` (stereo not drawn) the value was -27.3%; for `c1ccc(OCCNCc2cccs2)nc1`, -79.1%.
`N#CC1(NC(=O)c2ccc(F)c(Br)c2)CCSC1` (stereo not drawn): the INHIBITION is on record as -155%.
The figure for `CC(C)CN1CCCC1c1ccc(C(=O)Nc2cc[nH]n2)s1` (stereo not drawn) is 44.6%.
The figure for `c1cnc(N2CC3(CCN(CC4CCOC4)CC3)c3ccccc32)nc1` (stereo not drawn) is -5.4%.
The figure for `Fc1ccc(CN2CCCC3(CCN(Cc4ncc[nH]4)C3)C2)cc1F` (stereo not drawn) is 60.9%; for `Cc1nc(C)n(CC2CCCN2Cc2nc(C)c3ccccc3n2)n1` (stereo not drawn) it is 55%; for `CN(C)c1ccc(CNC2=NCCCN2)cc1` it is -56.7%.
On to `CO[C@@H]1c2ccccc2C2(CCN(C(=O)CNC(=O)C(C)C)CC2)[C@H]1O`, for which the INHIBITION came out at -62.3%.
The figure for `Cc1cnc(NC(C)Cc2cccnc2)nc1N(C)C` (stereo not drawn) is 5.71%.
For `Cc1nc(-c2cccnc2)ncc1C(=O)N1CCC(C(C)N(C)C)CC1` (stereo not drawn) the value was -79.6%; for `COC(=O)c1cc(OCC2CCC2)cc(C(=O)N[C@@H](C)CO)c1`, -90%; for `COCc1nn(CC2CC2)c2c1CN(Cc1cccs1)CC2`, 50%.
The figure for `CC(CNC(=O)c1ccc(Cl)cc1F)N1CCCC1` (stereo not drawn) is -2.96%.
For `CN(C)Cc1noc2c1CN(Cc1ccc[nH]1)CC2`, the INHIBITION was -77.5%.
Take `CCS(=O)(=O)N1CCCN(CCCOC)CC1`: the INHIBITION is given as -97.9%.
Consider `CCN1CCN2CCCN(S(=O)(=O)c3cccc(F)c3)C2C1=O` (stereo not drawn), for which the INHIBITION is given as 24.6%.
With `OC1(Cn2ccc3ncccc32)CCN(Cc2cccs2)CC1`, the INHIBITION was 4.9%.
The figure for `FC(F)(F)CCc1ccnc(NC2CCC(n3cnnc3)CC2)n1` (stereo not drawn) is -54.2%.
For `CC(C)(C)n1ncc2c1CCCC2NCc1ccc2ncccc2c1` (stereo not drawn) the value was -1.42%; for `Cn1c(CCC(=O)N2CCCC3(CC2)CNC(=O)O3)nc2cccnc21` (stereo not drawn), -38.1%; for `CCC(CO)NCc1ccc(-c2ccccc2F)o1` (stereo not drawn), -35.5%.
Take `Cc1ccc(C(=O)N2CCC3(CCN3Cc3ccc(F)cc3)C2)cn1` (stereo not drawn): the INHIBITION is -74.2%.
For `c1cncc(COCC2CC[C@H]3[C@H](CCN3CC3CCOCC3)O2)c1` (stereo partly drawn) the value was -5.45%; for `Cc1ccc(CN(Cc2ccccn2)C2CC(C)(C)NC(C)(C)C2)s1`, 69.8%; for `NCC(=O)N1CCCC(c2cncc(Nc3ncccn3)n2)C1` (stereo not drawn), -81.1%.
For `CN(C)CCNC(=O)c1nc2c(s1)CCCN2C(=O)C1CC1` the value was 25.4%; for `OC[C@H]1CN(Cc2c(Cl)cncc2Cl)C[C@H]1CN1CCOCC1`, -53.1%; for `CCN(CC)CCn1cnc(-c2ccccc2)c1-c1ncc[nH]1`, -46.8%.
For `CC(C)c1cc(NC(=O)c2ccc(C(=O)NC(C)(C)C)cc2)[nH]n1` the value was 64%; for `Cc1ccc(CN2C[C@@H]3COC[C@]3(COc3ccc(C#N)cn3)C2)o1`, -45.3%.
Regarding `COc1ccc(C2CCCN2C(=O)NCCCn2cccn2)cc1` (stereo not drawn), the INHIBITION is -90.4%.
For `CN(Cc1cccnc1)Cc1cncc2c1CCN(c1ccccn1)C2` the value was -26.1%; for `CC(NCC1(N(C)C)CCOCC1)c1ccc(S(C)(=O)=O)cc1` (stereo not drawn), -56.25%; for `COCC(NC(=O)c1cn(-c2cccc(Cl)c2F)nn1)C1CC1` (stereo not drawn), -24.2%.
Regarding `COc1ccccc1C(=O)Nc1ccc(OC2CCN(C)CC2)cc1`, the INHIBITION worked out at 64.2%.
Take `N#Cc1ccc(CNCCS(=O)(=O)N2CCc3ccccc32)cc1`: the INHIBITION is listed as -57.5%.
On to `Cc1ccc(CNC2CCCc3c2cnn3Cc2ccccc2)s1` (stereo not drawn), for which the INHIBITION is listed as 16.3%.
For the compound `CCS(=O)(=O)NC[C@]12COC[C@H]1CN(Cc1ccsc1)C2`, the INHIBITION is 19.6%.
The figure for `Cc1ccc(C(C)N(C)Cc2nc3c(cnn3C)c(=O)[nH]2)s1` (stereo not drawn) is 50%; for `O=c1[nH][nH]cc1-c1ccnc(NCCN2CCCCC2)n1` it is -153%; for `COc1ccc(F)c(CN2CCCC(O)(CNCC(C)(C)C)C2=O)c1` (stereo not drawn) it is 50.2%.
The figure for `CN(C)CCN1C(=O)CCC12CCCN(C(=O)CC1CC1)CC2` (stereo not drawn) is -26.4%.
Turning to `O=C(OCC1CCN(c2ccccc2)C1)c1cscn1` (stereo not drawn), the INHIBITION is 0.13%.
For `Cc1cc(C)n(CC2CCCN2C(=O)c2ccc3[nH]cnc3c2)n1` (stereo not drawn) the value was -163%; for `Cc1nnc(-c2cccc(N3CCC(NC(C)CC(C)C)CC3)c2)s1` (stereo not drawn), -15.1%; for `Cc1cc(C(C)C(=O)N2CCCN(Cc3cscn3)CC2)c(C)o1` (stereo not drawn), -136%.
As to `CC(C)(C#N)c1ccccc1CN1CCC(N2CCCC2=O)CC1`, the INHIBITION was -50.6%.
As for `O=S(=O)(c1ccc(Cl)s1)N1CCN(Cc2nc(-c3ccco3)cs2)CC1`, the INHIBITION came out at -66%.
For the compound `Cc1noc(C)c1CN1CCc2ncnc(-c3ccncc3)c2CC1`, the INHIBITION was -104%.
As to `Cc1cccc(C2(CNC(=O)C(C)NC(N)=O)CCCC2)c1` (stereo not drawn), the INHIBITION is given as 69.9%.
Regarding `O=C(COc1ccccc1)N1C[C@@H]2COC[C@]2(COc2cccnc2)C1`, the INHIBITION is reported as -110%.
Take `CN(C)Cc1csc(-c2nccn2Cc2ccsc2)c1`: the INHIBITION is 17.1%.
For `c1cnnc(N2CCCC(NCc3nc(-c4ccco4)no3)C2)c1` (stereo not drawn) the value was -78.3%.
In the case of `COCC1c2nnn(C)c2CCN1C(=O)COc1ccccc1OC` (stereo not drawn), the INHIBITION was determined as -85.8%.
Take `Cn1ccnc1CN1CCC2(CC1)CN(Cc1cccnc1)C(=O)CO2`: the INHIBITION turned out to be -38.8%.
The figure for `Cc1cccc(CN2CCc3nnc(Cn4cccc4)n3CC2)n1` is 57.5%; for `CNC(=O)NC(=O)CN1CCC(c2cccc(F)c2)C1` (stereo not drawn) it is -92.5%; for `CC(C)Oc1ccc(CNC(=O)CC(F)(F)F)cc1F` it is -29.4%.
On to `O=C1CC(c2ccncc2)c2c(sc3c2CCCC3)N1` (stereo not drawn), for which the INHIBITION turned out to be 56.8%.
As for `O=C(NCc1ccccn1)[C@@H]1COC[C@H]2CN(c3ncccn3)C[C@H]21`, the INHIBITION was -20.1%.
The figure for `CN(C)c1ccc(C(=O)NCc2cccnc2-n2cncn2)cc1F` is -20.3%; for `CC1CN(Cc2cccc(C#N)c2)CCN1c1ccc2nncn2n1` (stereo not drawn) it is 50.9%.
The figure for `Cc1ccc(CC(=O)N2CCC(Nc3ccc(C)nn3)CC2)cn1` is 18.7%; for `CC(C)N1CCc2[nH]nc(C(=O)N3CCN(C)CC3)c2C1` it is 49.2%; for `CN(C)CC(=O)N1CCC2(CCN(Cc3cccc(F)c3)CC2)C1` it is 36.4%.
For `Cn1cncc1CN1CCCC1c1cncc(Oc2ccc(F)cc2)n1` (stereo not drawn), the INHIBITION is -32.7%.
`CCCc1cncnc1N1CCC2(CCC(=O)N(C3CCCC3)C2)CC1`: the INHIBITION amounted to 29.3%.
On to `NCCCNS(=O)(=O)Cc1ccc(Br)cc1`, for which the INHIBITION is listed as -29.3%.
For `CC(=O)c1ccc(OCC(=O)NS(=O)(=O)c2ccc(C)s2)cc1` the value was -93.5%.
